Assay [1] has as its system 5-hydroxytryptamine receptor 2C (pig). The assay is described as follows: NVS_GPCR_p5HT2C: NovaScreen (NVS) G Protein-Coupled Receptor Assay for pig Serotonin, 5-Hydroxytryptamine Receptor 2C (5HT2C) (AID 2283288). An outline of the steps:
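Radioligand displacement on membranes from pig choroid plexus, detected by filter scintillation counting after 1 h. Tested first at a single 25 uM in duplicate, then in concentration-response for actives; DMSO served as baseline.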

For assay [2], the target named is rat Adrenergic, Alpha 1, Non-selective Receptor (Adra1), Adra1a (gene 29412) (UniProt P43140). The assay is described as follows: NVS_GPCR_rAdra1_NonSelective: NovaScreen (NVS) G Protein-Coupled Receptor Assay for rat Adrenergic, Alpha 1, Non-selective Receptor (Adra1) (AID 2283289). An outline of the steps:
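Chemicals first screened in duplicate at 25 uM, then actives tested in concentration series up to 50 uM. Binding measured as displacement of radioligand from rat forebrain membrane receptors, 1 h, filtration with scintillation readout; DMSO baseline.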

Assay [3] deals with human Opioid Receptor Mu (Opiate Mu), OPRM1 (gene 4988) (UniProt P35372). The assay is described as follows: NVS_GPCR_hOpiate_mu: NovaScreen (NVS) G Protein-Coupled Receptor Assay for human Opioid Receptor Mu (Opiate Mu) (AID 2283290).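 Note: hits lower bound tracer signal versus DMSO meaning displacement of the ligand.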 An outline of the steps:
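Cell-free radioligand binding to membranes from CHO cells expressing the receptor; bound tracer measured by filter-based scintillation counting 2.5 hours after dosing. Loss of signal versus DMSO baseline reflects displacement; primary screen at 25 uM in duplicate, actives followed up in concentration series.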

For assay [4], the target named is guinea pig Serotonin, 5-Hydroxytryptamine Receptor 4 (5HT4), HTR4 (gene 100135548) (UniProt O70528). Kind of assay: NVS_GPCR_g5HT4: NovaScreen (NVS) G Protein-Coupled Receptor Assay for guinea pig Serotonin, 5-Hydroxytryptamine Receptor 4 (5HT4) (AID 2283294). An outline of the steps:
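Compounds first screened in duplicate at 25 uM, actives followed up in concentration series. Binding measured as displacement of specific radioligand from guinea pig striatal membranes, 1 h, filter-based scintillation read-out versus DMSO baseline.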

Assay [5] deals with rat Adrenergic, Alpha 1B Receptor (Adra1B), gene 24173. The assay is described as follows: NVS_GPCR_rAdra1B: NovaScreen (NVS) G Protein-Coupled Receptor Assay for rat Adrenergic, Alpha 1B Receptor (Adra1B) (AID 2283297). Put shortly: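 Filter-binding radioligand competition on membranes from rat liver, read after 1 h by scintillation counting. Single-concentration duplicate screen at 25 uM, followed by concentration-response on actives, normalised to DMSO.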

Assay [6] has as its target rat Adrenergic Receptor, Beta (Adrb), Non-selective Binding, Adrb1 (gene 24925) (UniProt P18090). Kind of assay: NVS_GPCR_rAdrb_NonSelective: NovaScreen (NVS) G Protein-Coupled Receptor Assay for rat Adrenergic Receptor, Beta (Adrb), Non-selective Binding (AID 2283298). Put shortly: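 Rat cortical membranes incubated 1 h with beta-adrenergic radioligand and test chemical; bound ligand measured by filtration and scintillation counting. Screen at 25 uM duplicate, then concentration series with 50 uM maximum; loss of signal versus DMSO.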

The target in assay [7] is human Opioid Receptor Delta 1 (Opiate D1), OPRD1 (gene 4985) (UniProt P41143). The assay is described as follows: NVS_GPCR_hOpiate_D1: NovaScreen (NVS) G Protein-Coupled Receptor Assay for human Opioid Receptor Delta 1 (Opiate D1) (AID 2283280). Put shortly: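 Membrane preparations from CHO cells bearing the human receptor were incubated 1 h with test chemical, and bound radioligand was counted after filtration. Actives from 25 uM duplicate screening were retested in concentration-response.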
Sequence of human Opioid Receptor Delta 1 (Opiate D1), OPRD1 (gene 4985) (P41143 whole entry, looked up): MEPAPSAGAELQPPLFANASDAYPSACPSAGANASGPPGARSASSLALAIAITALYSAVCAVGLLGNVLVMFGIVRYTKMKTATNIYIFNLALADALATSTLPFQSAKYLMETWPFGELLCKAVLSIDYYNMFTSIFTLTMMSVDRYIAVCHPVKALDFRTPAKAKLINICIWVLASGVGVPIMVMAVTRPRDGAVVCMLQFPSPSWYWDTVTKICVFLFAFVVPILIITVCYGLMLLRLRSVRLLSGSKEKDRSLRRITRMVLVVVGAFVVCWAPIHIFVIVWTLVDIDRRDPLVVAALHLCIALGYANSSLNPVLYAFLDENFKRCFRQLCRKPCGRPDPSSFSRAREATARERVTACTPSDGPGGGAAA

The target of assay [8] is human Purinergic Receptor P2Y, P2RY1 (gene 5028) (UniProt P47900). Kind of assay: NVS_GPCR_hPY2: NovaScreen (NVS) G Protein-Coupled Receptor Assay for human Purinergic Receptor P2Y (AID 2283281). An outline of the steps:
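Filtration scintillation readout of radioligand displacement on U937 extract, measured 1 h post-dosing. Single 25 uM duplicate screen, then singleton concentration series to 50 uM for chemicals passing threshold; DMSO as baseline.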

The target in assay [9] is human Thromboxane A2 Receptor (TXA2), TBXA2R (gene 6915) (UniProt P21731). The assay is described as follows: NVS_GPCR_hTXA2: NovaScreen (NVS) G Protein-Coupled Receptor Assay for human Thromboxane A2 Receptor (TXA2) (AID 2283282).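 Note: actives reduce bound radioligand signal relative to DMSO baseline.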 An outline of the steps: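 Cell-free radioligand binding on membrane protein from human platelets; radioligand displacement read by filter-based scintillation counting after 1 h. Primary screen in duplicate at 25 uM, actives then run in concentration series; loss of signal versus DMSO.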
Sequence of human Thromboxane A2 Receptor (TXA2), TBXA2R (gene 6915) (P21731 whole entry, looked up): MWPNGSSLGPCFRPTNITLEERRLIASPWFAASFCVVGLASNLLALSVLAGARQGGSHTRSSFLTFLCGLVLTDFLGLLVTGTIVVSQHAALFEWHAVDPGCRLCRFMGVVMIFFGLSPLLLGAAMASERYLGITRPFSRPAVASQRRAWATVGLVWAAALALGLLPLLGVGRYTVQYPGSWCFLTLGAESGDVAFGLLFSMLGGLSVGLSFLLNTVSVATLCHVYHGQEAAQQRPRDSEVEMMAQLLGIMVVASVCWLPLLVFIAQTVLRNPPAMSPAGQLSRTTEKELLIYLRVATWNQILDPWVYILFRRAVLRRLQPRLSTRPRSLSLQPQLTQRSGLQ

The target in assay [10] is human Orphanin, Opioid Related Nociceptin Receptor 1 (ORL1), OPRL1 (gene 4987) (UniProt P41146). Kind of assay: NVS_GPCR_hORL1: NovaScreen (NVS) G Protein-Coupled Receptor Assay for human Orphanin, Opioid Related Nociceptin Receptor 1 (ORL1) (AID 2283283). Put shortly:
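Cell-free binding using HEK293-derived receptor protein: radioligand displacement measured by filter scintillation 1 hour after dosing. Primary testing at 25 uM in duplicate, followed by singleton concentration series up to 50 uM; DMSO served as negative control.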

Assay [11] deals with rat Serotonin, 5-Hydroxytryptamine Receptor (5HT), Non-Selective Binding, Htr1a (gene 24473) (UniProt P19327). The assay is described as follows: NVS_GPCR_r5HT_NonSelective: NovaScreen (NVS) G Protein-Coupled Receptor Assay for rat Serotonin, 5-Hydroxytryptamine Receptor (5HT), Non-Selective Binding (AID 2283295). An outline of the steps: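 Rat cortex membrane preparation incubated 1 h with radioligand and test chemical; bound radioactivity counted after filtration. Screening began in duplicate at 25 uM with concentration-series follow-up; fitting relative to DMSO.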
Sequence of rat Serotonin, 5-Hydroxytryptamine Receptor (5HT), Non-Selective Binding, Htr1a (gene 24473) (P19327 whole entry, looked up): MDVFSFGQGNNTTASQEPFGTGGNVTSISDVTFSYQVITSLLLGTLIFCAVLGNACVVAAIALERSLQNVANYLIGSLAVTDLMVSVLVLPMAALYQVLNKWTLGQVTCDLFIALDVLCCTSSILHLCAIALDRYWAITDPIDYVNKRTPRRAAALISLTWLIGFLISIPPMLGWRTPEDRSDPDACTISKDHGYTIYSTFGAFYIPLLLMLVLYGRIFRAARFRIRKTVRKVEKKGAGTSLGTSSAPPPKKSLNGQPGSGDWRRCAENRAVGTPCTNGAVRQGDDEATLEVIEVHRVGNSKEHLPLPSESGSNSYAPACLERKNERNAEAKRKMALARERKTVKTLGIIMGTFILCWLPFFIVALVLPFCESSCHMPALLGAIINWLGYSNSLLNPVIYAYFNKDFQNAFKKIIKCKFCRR

Assay [12] deals with rat Adrenergic Receptor, Alpha 2 (Adra2), Non-selective Binding, Adra2a (gene 25083) (UniProt P22909). Kind of assay: NVS_GPCR_rAdra2_NonSelective: NovaScreen (NVS) G Protein-Coupled Receptor Assay for rat Adrenergic Receptor, Alpha 2 (Adra2), Non-selective Binding (AID 2283299). Put shortly:
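Filter-based scintillation counting of radioligand binding to rat cortical membrane receptors, measured 1.25 hours post-dosing; loss of signal versus DMSO indicates displacement. Initial single-concentration duplicate at 25 uM, then concentration series.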

The target in assay [13] is human Vasopressin 1A Receptor (V1A), AVPR1A (gene 552) (UniProt P37288). The assay is described as follows: NVS_GPCR_hV1A: NovaScreen (NVS) G Protein-Coupled Receptor Assay for human Vasopressin 1A Receptor (V1A) (AID 2283284). An outline of the steps: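 Single-concentration duplicate screen at 25 uM, with concentration-response follow-up (top 50 uM) for actives. The assay measured displacement of a radioligand from human platelet-derived receptor after 1.5 h, detected by filtration and scintillation counting.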

Assay [14] deals with rat Gamma-Aminobutyric Acid Type B Receptor (GABBR), Gabbr1 (gene 81657) (UniProt Q9Z0U4). Kind of assay: NVS_GPCR_rGABBR: NovaScreen (NVS) G Protein-Coupled Receptor Assay for rat Gamma-Aminobutyric Acid Type B Receptor (GABBR) (AID 2283301). An outline of the steps: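 Rat cortical membrane preparation, competitive radioligand binding for 1 h with filtration and scintillation readout. Actives from duplicate single-point 25 uM screening proceeded to concentration series with 50 uM top concentration.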

For assay [15], the target named is rat Serotonin, 5-Hydroxytryptamine Receptor 1 (5HT1), Non-Selective Binding, Htr1a (gene 24473) (UniProt P19327). Kind of assay: NVS_GPCR_r5HT1_NonSelective: NovaScreen (NVS) G Protein-Coupled Receptor Assay for rat Serotonin, 5-Hydroxytryptamine Receptor 1 (5HT1), Non-Selective Binding (AID 2283286). Put shortly:
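Binding of a radioligand to rat cortex membranes is read by filtration and scintillation counting after 1 h. Compounds were screened at 25 uM in duplicate. Actives were then titrated to a top of 50 uM. DMSO is the baseline.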

Assay [16] addresses rat Adrenergic, Alpha 1A Receptor (Adra1A), Adra1a (gene 29412) (UniProt P43140). The assay is described as follows: NVS_GPCR_rAdra1A: NovaScreen (NVS) G Protein-Coupled Receptor Assay for rat Adrenergic, Alpha 1A Receptor (Adra1A) (AID 2283296). Put shortly: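 Filter radiodetection after 1 h competitive binding on CEC-pretreated rat cortical membranes. Duplicate single-point screening at 25 uM; active chemicals retested across concentration series.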

Assay [17] addresses guinea pig Bradykinin Receptor B2 (BK2), BDKRB2 (gene 100135486) (UniProt O70526). Kind of assay: NVS_GPCR_gBK2: NovaScreen (NVS) G Protein-Coupled Receptor Assay for guinea pig Bradykinin Receptor B2 (BK2) (AID 2283292). Put shortly: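 Guinea pig ileum membrane preparation incubated 1 h with radioligand and test chemical; bound counts measured after filtration. Primary duplicate screening at 25 uM, then singleton concentration series with a 50 uM top dose; DMSO as baseline.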

Assay [18] addresses mouse Cholecystokinin, CCK1 Receptor (CCKA), Cckar (gene 12425) (UniProt O08786). Kind of assay: NVS_GPCR_mCCKAPeripheral: NovaScreen (NVS) G Protein-Coupled Receptor Assay for mouse Cholecystokinin, CCK1 Receptor (CCKA) (AID 2283285). An outline of the steps:
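Chemicals were first screened in duplicate at 25 uM, with those meeting threshold (e.g., 30% inhibition) retested in singleton concentration series to 50 uM maximum. Binding of radioligand to mouse pancreatic membranes was read after 2 h by filtration and scintillation counting.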

The record followed here is PubChem BioAssay (EPA / NIEHS).

Inconclusive results are not listed. Calls of active or inactive are those of the source. Rule for the calls: active = hit-call score of the fitted dose curve at least 0.9, where 1 is the maximum; inconclusive = response in the unintended direction; inactive = score below 0.9.

Sequence of rat Adrenergic Receptor, Alpha 2 (Adra2), Non-selective Binding, Adra2a (gene 25083) (P22909 whole entry, looked up): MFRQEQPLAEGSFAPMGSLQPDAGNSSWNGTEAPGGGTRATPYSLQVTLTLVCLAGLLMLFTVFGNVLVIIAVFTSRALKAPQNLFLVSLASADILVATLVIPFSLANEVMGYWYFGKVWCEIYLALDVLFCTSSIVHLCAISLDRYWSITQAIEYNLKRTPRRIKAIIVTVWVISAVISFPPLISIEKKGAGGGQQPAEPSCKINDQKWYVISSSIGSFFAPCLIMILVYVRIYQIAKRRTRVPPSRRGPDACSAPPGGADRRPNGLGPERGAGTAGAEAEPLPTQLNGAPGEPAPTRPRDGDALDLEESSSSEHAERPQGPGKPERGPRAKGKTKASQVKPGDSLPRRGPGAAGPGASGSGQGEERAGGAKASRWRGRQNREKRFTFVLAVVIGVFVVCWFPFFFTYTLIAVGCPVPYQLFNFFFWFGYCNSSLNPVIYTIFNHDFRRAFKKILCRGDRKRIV
Sequence of human Opioid Receptor Mu (Opiate Mu), OPRM1 (gene 4988) (P35372 whole entry, looked up): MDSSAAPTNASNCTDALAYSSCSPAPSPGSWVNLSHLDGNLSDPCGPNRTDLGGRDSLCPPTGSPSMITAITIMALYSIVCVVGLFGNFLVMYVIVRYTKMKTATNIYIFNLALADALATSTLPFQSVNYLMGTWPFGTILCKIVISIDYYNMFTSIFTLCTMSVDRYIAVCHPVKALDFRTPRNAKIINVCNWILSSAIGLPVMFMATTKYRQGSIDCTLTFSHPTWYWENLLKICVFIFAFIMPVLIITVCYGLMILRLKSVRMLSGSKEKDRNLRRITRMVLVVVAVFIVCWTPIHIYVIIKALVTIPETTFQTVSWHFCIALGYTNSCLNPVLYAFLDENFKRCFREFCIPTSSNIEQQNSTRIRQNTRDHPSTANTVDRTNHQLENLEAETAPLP
Sequence of rat Adrenergic, Alpha 1, Non-selective Receptor (Adra1), Adra1a (gene 29412) (P43140 whole entry, looked up): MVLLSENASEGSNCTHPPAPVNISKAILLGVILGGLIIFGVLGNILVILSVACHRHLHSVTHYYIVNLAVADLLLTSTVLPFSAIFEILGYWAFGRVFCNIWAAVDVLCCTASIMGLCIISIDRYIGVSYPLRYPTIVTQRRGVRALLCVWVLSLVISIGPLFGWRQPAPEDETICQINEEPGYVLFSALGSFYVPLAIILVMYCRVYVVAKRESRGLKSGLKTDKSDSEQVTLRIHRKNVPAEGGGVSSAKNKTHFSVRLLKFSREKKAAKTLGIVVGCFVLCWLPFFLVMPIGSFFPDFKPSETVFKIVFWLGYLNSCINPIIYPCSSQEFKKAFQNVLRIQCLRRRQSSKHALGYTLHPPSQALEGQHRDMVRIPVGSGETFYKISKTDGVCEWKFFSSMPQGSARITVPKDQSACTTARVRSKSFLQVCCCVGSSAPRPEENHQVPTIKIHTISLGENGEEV
Sequence of guinea pig Serotonin, 5-Hydroxytryptamine Receptor 4 (5HT4), HTR4 (gene 100135548) (O70528 whole entry, looked up): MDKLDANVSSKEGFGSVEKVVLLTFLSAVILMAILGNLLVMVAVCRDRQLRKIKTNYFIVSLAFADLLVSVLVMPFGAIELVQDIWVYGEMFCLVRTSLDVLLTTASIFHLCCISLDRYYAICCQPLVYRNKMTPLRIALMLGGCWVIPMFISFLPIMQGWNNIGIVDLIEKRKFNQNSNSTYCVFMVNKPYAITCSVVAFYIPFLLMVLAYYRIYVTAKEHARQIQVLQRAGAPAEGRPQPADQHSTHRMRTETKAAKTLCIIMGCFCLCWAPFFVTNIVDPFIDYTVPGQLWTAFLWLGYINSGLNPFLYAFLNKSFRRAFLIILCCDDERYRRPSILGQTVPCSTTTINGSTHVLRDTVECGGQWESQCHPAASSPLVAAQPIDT
Sequence of human Purinergic Receptor P2Y, P2RY1 (gene 5028) (P47900 whole entry, looked up): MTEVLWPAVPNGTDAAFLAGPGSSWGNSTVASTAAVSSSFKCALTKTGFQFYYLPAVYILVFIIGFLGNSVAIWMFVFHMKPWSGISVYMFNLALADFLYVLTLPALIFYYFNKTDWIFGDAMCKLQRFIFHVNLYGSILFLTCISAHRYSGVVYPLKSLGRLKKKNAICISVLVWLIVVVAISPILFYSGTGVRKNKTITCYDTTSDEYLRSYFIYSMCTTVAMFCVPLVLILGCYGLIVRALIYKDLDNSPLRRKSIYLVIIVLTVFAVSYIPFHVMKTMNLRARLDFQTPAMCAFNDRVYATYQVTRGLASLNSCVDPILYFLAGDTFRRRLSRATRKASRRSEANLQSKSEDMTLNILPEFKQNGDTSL
Sequence of rat Adrenergic Receptor, Beta (Adrb), Non-selective Binding, Adrb1 (gene 24925) (P18090 whole entry, looked up): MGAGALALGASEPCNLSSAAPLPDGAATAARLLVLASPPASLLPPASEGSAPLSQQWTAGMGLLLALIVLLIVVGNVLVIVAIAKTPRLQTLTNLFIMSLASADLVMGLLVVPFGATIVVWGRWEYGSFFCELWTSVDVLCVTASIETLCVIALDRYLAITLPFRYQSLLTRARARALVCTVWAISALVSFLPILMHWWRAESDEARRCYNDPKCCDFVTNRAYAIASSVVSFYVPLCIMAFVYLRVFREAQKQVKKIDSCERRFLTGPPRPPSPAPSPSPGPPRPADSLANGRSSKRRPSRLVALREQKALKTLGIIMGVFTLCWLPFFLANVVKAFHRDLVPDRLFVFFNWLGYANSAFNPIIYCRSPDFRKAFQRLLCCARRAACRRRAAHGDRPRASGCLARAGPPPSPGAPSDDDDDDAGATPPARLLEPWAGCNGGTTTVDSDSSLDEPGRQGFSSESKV
Sequence of rat Adrenergic, Alpha 1A Receptor (Adra1A), Adra1a (gene 29412) (P43140 whole entry, looked up): as the sequence (P43140 whole entry, looked up) above
Sequence of human Orphanin, Opioid Related Nociceptin Receptor 1 (ORL1), OPRL1 (gene 4987) (P41146 whole entry, looked up): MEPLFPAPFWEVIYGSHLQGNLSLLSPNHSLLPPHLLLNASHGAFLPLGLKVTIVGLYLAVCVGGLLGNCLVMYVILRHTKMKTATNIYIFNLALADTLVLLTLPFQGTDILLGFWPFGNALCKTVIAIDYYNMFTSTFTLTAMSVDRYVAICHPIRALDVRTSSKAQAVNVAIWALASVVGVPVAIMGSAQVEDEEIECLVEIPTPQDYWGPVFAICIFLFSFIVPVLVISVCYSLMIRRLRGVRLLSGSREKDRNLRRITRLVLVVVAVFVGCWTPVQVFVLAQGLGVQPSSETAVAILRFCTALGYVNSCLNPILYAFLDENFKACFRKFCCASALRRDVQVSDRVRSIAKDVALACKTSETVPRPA
Sequence of guinea pig Bradykinin Receptor B2 (BK2), BDKRB2 (gene 100135486) (O70526 whole entry, looked up): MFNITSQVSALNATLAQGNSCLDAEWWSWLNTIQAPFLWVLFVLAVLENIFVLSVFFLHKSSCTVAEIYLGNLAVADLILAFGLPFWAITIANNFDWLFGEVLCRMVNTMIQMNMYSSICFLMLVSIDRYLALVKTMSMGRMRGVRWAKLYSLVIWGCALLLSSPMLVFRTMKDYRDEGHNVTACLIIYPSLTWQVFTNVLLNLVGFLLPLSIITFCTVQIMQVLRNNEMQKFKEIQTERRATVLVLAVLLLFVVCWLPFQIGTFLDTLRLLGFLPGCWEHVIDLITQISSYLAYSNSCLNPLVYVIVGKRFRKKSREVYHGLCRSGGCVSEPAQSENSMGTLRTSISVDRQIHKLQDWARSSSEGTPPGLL

As to `Oc1ccc2c(c1)OC[C@@H](N1CCC(O)(c3ccc(F)cc3)CC1)[C@H]2O`, the compound was called inactive in assay [1], in assay [2], in assay [3], in assay [4] and in [5]. The half-maximal activity concentration (AC50) (in general, the concentration giving half of the maximal activity seen) in [6] is 5.17 µM (active).
As to `CCCCC(CC)COC(=O)CC(C(=O)OCC(CC)CCCC)S(=O)(=O)O` (stereo not given), the AC50 in assay [7] was 10.3 µM (active); in assay [8], 7.46 µM (active); in assay [9], 8.9 µM (active); in assay [10], 15.9 µM (active); in [1], 32.4 µM (active); in [2] it was 17 µM (active). For the same compound, the half-maximal activity concentration (AC50) in [3] was 14.8 µM (active); in assay [4], 36 µM (active); in [11], 25 µM (active); in assay [5], 29.2 µM (active); in assay [12], 32.9 µM (active).
As for `CC=Cc1ccc(O)c(OC)c1`, the call in assay [3] was inactive.
Turning to `Cc1cccc(C)c1O`, in assay [13], the call was inactive.
With `COc1ccc2c(c1)c(CC(=O)O)c(C)n2C(=O)c1ccc(Cl)cc1`, the result in assay [14] was inactive.
As for `NC(=O)Cn1c(=O)cc(CCN2CCN(c3nccc4sccc34)CC2)c2ccc(F)cc21`, the AC50 in assay [15] was 0.47 µM (active); in [1], 0.00974 µM (active); in assay [2], 0.0868 µM (active); in [11], 0.0315 µM (active); in [16], 0.258 µM (active); in assay [5], 0.595 µM (active). In assay [12], the AC50 is 0.167 µM (active).
With `Cc1cccc(Nc2cc(Cl)nc(SCC(=O)O)n2)c1C`, the concentration at half-maximal activity (AC50) in assay [9] was 5.03 µM (active).
On to `COc1cc(C=O)ccc1O`, for which the outcome in [17] was inactive.
Regarding `Nc1nc(N)c2nc(CNc3ccc(C(=O)N[C@@H](CCC(=O)O)C(=O)O)cc3)cnc2n1`, the compound was classed as inactive in assay [7]. In assay [3], the AC50 was 5.21 µM (active).
For the compound `CNCc1cc(F)ccc1Oc1ccc(Cl)c(Cl)c1`, the compound was classed as inactive in [9]. Moreover, the half-maximal activity concentration (AC50) in [6] was 12.2 µM (active).
In the case of `CC1(C)CC(N=C=O)CC(C)(CN=C=O)C1` (stereo not given), the call in assay [7] was inactive.
Regarding `CC1=C(/C=C/C(C)=C/C=C/C(C)=C/CO)C(C)(C)CCC1`, the compound was classed as inactive in [3] and in assay [11].
With `CCOC(=O)CCC(=O)OCC`, the call in assay [8], in assay [10], in assay [1], in assay [3], in assay [16] and in assay [12] was inactive.
Consider `COc1cc(-c2nc(NC(=O)c3cc4cc(C)cc(C)c4n3CC(=O)O)sc2CCC2CCCCC2)c(OC)cc1Cl`, for which, in assay [9], the compound was classed as inactive. The half-maximal activity concentration (AC50) in [18] was 0.178 µM (active).
Turning to `C=CCOC(=O)c1ccccc1C(=O)OCC=C`, the AC50 in assay [1] was 25 µM (active).
